Among the data in PubChem BioAssay are composite z-score and z-score values, retold here.

Active and inactive are the calls of the source. Unless noted, the rule behind the calls is not given here.

Assay [1] is described as follows: compounds binding Alexa647 anti-His antibody – biochemical, small-molecule microarray, 635 nm fluorescence, artefact control for SMM control protein annotation, primary screen (AID 1128).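 Note: score merges feature fluorescence with signal-to-noise for each printed compound spot.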 The following applies: higher = more signal.
Assay [2] has as its system Human papillomavirus type 1a E7 protein (residues 1-88). As to the kind of experiment: HPV1a E7 small-molecule binders, primary screen, biochemical, small-molecule microarray, residues 1-88, 635 nm (AID 1129). The note with it: small-molecule microarray binding, fluorescence 635 nm; higher = more signal.
The target in assay [3] is Focal adhesion kinase 1 (Homo sapiens) (UniProt Q05397). As to the kind of experiment: PTK2 protein binding on printed compound slides – biochemical, small-molecule microarray, 635/667 nm fluorescence, BSA, DTT, primary screen (AID 1130).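 Note: composite of spot emission at 667 nm and signal to noise over triplicate slides.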 The following applies: 635 nm fluorescence, higher = more signal.
In assay [4] the test system is Fibrinogen (Alexa647-labelled). Nature of the assay: Alexa647-fibrinogen binding to printed small molecules – biochemical, small-molecule microarray, 635/667 nm fluorescence, artefact control for SMM control-protein annotation, profiling panel (AID 1131).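 Note: z-score merges 667 nm fluorescence with per-spot signal-to-noise over triplicate slides.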 The following applies: fibrinogen-A647 binding fluorescence, higher = more signal.
Assay [5] addresses Follistatin (Homo sapiens) (UniProt P19883). Nature of the assay: FST protein binding to printed compounds – biochemical, small-molecule microarray, 635/667 nm fluorescence, primary screen (AID 1132). The following applies: 635 nm fluorescence, higher = more signal.
In assay [6] the target is Fibroblast growth factor 2 (Homo sapiens) (UniProt P09038). As to the kind of experiment: basic fibroblast growth factor binding to printed compounds – biochemical, small-molecule microarray, 635/667 nm fluorescence, primary screen (AID 1133). The following applies: FGF2, fluorescence 635/667, higher = more signal.
Assay [7] is described as follows: JC-1 mitochondrial potential readout, lung cancer cells – cell-based, A549, JC-1 fluorescence, basal, 24 h, 100 nL, profiling panel (AID 1138).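 Note: A549 lung adenocarcinoma cells under basal conditions with no added stimulus; test concentration not given here.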 The note with it: higher = more signal.
A further assay has as its system Lefty1. Nature of the assay: Lefty1 protein binding to printed compounds – biochemical, small-molecule microarray, 635/667 nm fluorescence, primary screen (AID 1139). The note with it: fluorescence 635/667, higher = more signal.
Assay [8] concerns wheat germ agglutinin (Triticum aestivum), Alexa647-labelled. Nature of the assay: Alexa647-WGA lectin binding to printed small molecules – biochemical, small-molecule microarray, 635/667 nm fluorescence, artefact control for SMM control-protein annotation, profiling panel (AID 1140).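 Note: score merges 667 nm feature emission with signal to noise over triplicate slides.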 The following applies: WGA-A647 binding, 635 nm fluorescence, higher = more signal.
Assay [9] has as its target Luciferin 4-monooxygenase (Photinus pyralis) (UniProt P08659). Nature of the assay: inhibition of purified Photinus pyralis luciferase – biochemical, luminescence, purified enzyme, 2006 set, primary screen (AID 1141).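 Note: cell-free assay with purified firefly luciferase at 100 ng per well in PBS; test concentration not given here.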 The note with it: purified firefly luciferase, SteadyGlo luminescence, 30 min; higher = more signal, called active from +8 up or from −8 down.
The subject of assay [10] is Wnt5a (protein binding on small-molecule microarray). Nature of the assay: small molecules binding Wnt5a protein – biophysical, small-molecule microarray, 635/667 nm fluorescence, primary screen (AID 1142).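 Note: fluorescence read at 667 nm with signal to noise per printed feature.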 The note with it: 635 nm fluorescence, higher = more signal.
Assay [11] in a line: ATP-based viability of Huh7 replicon cells – cell-based, CellTiter-Glo luminescence, basal, 48 h, cytotoxicity control for HCV replication inhibitor project, primary screen (AID 1143).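 Note: Huh7 hepatoma cells carrying a hepatitis C replication reporter with no stimulus; test concentration not given here.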 The following applies: higher = more signal, called active from +8 up or from −8 down. A general note: In antiviral work, replicon cells carry a viral genome segment that copies itself.
A short description of assay [12]: Pseudomonas biofilm growth suppression – PAO1 strain, BacTiter-Glo luminescence, LB-PBS, primary screen (AID 1144). The following applies: P. aeruginosa PAO1 biofilm, 12 h, higher = more signal.
The nature of assay [13]: basal CRE-LacZ reporter activity in PC12 – cell-based, unstimulated, primary screen (AID 1145). The following applies: no forskolin, luminescence, 4.5 h, higher = more signal, called active from +8 up or from −8 down.
Assay [14] is described as follows: forskolin-driven CRE-LacZ activity in PC12 – cell-based, CRE-LacZ reporter, forskolin-stimulated, primary screen (AID 1146).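 Note: PC12 cells with 6xCRE LacZ reporter stimulated by forskolin 10 µM; beta-galactosidase reporter signal reflecting CREB driven transcription.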 The following applies: luminescence, 4.5 h, higher = more signal, called active from +8 up or from −8 down.
Assay [15] has as its target Streptavidin (Streptomyces avidinii) (UniProt P22629). Nature of the assay: compounds binding control protein streptavidin – biophysical, small-molecule microarray, 635/667 nm fluorescence, artefact control for SMM compound annotation, primary screen (AID 1147).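 Note: signal reflects streptavidin binding to arrayed compounds as a control protein.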 The following applies: higher = more signal.
Assay [16] is described as follows: probe aInhba binding on compound microarray – biochemical, small-molecule microarray, 635/667 nm fluorescence, primary screen (AID 1148).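 Note: score merges 667nm spot fluorescence with signal-to-noise for antibody binding to printed compounds.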 The following applies: higher = more signal.
Assay [17] deals with Torsin-1A (Homo sapiens) (UniProt O14656). Nature of the assay: TOR1A wild-type binding on microarray – cell lysate, small-molecule microarray, lysate, 635/667 nm, primary screen (AID 1149). The note with it: COS7 hTOR1A-WT lysate, 635 nm fluorescence, higher = more signal.
Assay [18] has the same target. As to the kind of experiment: torsin A mutant lysate binding on microarrays – cell lysate, small-molecule microarray, COS7 lysate, 635/667 nm fluorescence, primary screen (AID 1150).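 Note: score pools 667 nm emission and signal to noise measuring lysate protein binding.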 The following applies: COS7 hTOR1A mutant lysate, 635 nm fluorescence, higher = more signal.
The subject of assay [19] is Sonic hedgehog protein (Shh). Nature of the assay: Sonic hedgehog microarray binding compounds – biochemical, small-molecule microarray, 635/667 nm fluorescence, primary screen (AID 1151).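 Note: Shh protein binding to compounds spotted on small-molecule microarray slides; score combines spot fluorescence intensity with signal-to-noise across triplicate slides.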 The following applies: 635 nm fluorescence, higher = more signal.

Follistatin (Homo sapiens), sequence (P19883 whole entry, looked up): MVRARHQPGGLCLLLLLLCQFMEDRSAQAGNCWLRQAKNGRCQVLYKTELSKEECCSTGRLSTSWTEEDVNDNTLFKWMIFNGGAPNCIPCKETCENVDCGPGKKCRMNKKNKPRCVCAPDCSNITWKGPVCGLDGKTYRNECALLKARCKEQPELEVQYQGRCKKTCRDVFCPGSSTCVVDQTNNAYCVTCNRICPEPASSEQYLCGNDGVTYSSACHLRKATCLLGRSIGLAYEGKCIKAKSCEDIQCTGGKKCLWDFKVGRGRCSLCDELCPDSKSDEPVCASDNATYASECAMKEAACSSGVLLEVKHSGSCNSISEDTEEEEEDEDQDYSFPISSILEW
Luciferin 4-monooxygenase (Photinus pyralis), sequence (P08659 whole entry, looked up): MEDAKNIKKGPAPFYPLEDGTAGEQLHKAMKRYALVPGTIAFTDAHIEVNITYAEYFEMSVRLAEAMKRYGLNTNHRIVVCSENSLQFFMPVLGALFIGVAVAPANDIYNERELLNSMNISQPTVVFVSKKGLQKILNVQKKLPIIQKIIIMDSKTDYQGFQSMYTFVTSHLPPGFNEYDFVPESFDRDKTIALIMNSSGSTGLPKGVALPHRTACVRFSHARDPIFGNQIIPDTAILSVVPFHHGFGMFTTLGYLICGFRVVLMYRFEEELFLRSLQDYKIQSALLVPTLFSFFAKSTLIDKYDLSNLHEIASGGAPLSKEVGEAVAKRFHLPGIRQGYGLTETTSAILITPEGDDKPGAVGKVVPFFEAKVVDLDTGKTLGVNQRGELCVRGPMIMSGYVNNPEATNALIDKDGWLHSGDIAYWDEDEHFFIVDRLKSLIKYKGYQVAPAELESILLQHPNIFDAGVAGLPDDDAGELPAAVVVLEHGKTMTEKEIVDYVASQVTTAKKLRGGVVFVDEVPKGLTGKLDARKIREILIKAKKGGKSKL
Fibroblast growth factor 2 (Homo sapiens), sequence (P09038 whole entry, looked up): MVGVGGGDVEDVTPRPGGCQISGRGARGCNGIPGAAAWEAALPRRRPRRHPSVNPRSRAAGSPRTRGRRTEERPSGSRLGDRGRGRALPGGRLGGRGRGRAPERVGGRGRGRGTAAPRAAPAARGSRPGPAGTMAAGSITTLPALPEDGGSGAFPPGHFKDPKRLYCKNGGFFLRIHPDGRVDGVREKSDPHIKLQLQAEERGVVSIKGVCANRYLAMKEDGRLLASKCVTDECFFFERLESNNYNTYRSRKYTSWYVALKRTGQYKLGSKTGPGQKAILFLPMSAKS
Torsin-1A (Homo sapiens), sequence (O14656 whole entry, looked up): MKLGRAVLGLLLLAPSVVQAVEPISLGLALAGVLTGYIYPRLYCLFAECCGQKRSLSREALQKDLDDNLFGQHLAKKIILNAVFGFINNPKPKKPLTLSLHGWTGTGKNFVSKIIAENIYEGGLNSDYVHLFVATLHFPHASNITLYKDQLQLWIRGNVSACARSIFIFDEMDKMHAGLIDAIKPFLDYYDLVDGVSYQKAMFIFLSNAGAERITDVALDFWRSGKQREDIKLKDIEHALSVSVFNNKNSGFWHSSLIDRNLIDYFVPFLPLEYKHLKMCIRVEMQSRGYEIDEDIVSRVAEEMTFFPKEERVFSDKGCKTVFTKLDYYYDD
Streptavidin (Streptomyces avidinii), sequence (P22629 whole entry, looked up): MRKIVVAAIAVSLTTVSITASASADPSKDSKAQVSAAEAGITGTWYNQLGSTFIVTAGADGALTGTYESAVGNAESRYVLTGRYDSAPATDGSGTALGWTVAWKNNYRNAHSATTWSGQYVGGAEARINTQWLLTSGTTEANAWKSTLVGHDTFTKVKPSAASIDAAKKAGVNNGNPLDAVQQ
Focal adhesion kinase 1 (Homo sapiens), sequence (Q05397 whole entry, looked up): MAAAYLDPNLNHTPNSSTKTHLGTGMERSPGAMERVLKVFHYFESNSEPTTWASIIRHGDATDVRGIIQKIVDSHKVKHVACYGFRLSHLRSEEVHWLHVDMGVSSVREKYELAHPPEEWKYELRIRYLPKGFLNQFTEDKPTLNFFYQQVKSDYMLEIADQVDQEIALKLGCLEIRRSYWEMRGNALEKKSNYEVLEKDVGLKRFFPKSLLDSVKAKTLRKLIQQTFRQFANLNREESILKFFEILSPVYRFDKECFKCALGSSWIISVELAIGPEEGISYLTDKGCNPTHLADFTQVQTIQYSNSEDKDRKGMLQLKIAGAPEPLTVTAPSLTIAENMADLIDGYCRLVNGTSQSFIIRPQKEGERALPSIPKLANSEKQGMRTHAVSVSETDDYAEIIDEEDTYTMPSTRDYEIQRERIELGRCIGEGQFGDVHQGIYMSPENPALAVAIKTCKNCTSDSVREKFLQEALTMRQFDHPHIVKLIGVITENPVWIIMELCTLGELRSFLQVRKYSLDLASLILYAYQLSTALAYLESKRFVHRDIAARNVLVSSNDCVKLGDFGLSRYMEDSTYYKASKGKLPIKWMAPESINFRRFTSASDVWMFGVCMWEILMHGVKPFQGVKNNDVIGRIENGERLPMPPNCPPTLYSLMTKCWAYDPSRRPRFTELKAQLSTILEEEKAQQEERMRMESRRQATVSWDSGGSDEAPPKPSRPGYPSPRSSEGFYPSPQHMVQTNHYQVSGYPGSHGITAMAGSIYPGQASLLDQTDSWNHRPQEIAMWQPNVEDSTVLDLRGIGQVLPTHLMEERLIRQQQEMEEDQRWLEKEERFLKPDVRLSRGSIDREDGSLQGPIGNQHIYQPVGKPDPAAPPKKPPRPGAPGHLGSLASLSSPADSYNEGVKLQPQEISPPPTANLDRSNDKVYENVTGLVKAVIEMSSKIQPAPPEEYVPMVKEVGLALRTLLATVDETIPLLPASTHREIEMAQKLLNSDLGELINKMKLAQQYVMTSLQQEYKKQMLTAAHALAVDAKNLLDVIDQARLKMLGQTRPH

With `CC(C)(C)OC(=O)CC[C@@]1(C(=O)N2CCOCC2)N=C(c2ccc(OCCCO)cc2)O[C@@H]1c1ccccc1CN=[N+]=[N-]`, the composite z-score is 3.27 in assay [1]; 1.26 in [2]; 0.855 in [3]; 0.949 in assay [4]; 1.4 in [5]; 1.76 in assay [6]. Also, the composite z-score is -0.271 in the assay on Lefty1; 0.898 in [8]; 1.14 in assay [10]; 1.05 in assay [15]; 0.529 in assay [16]; 0.401 with Torsin-1A (Homo sapiens) [17]. The results for the composite z-score (in the assay with Torsin-1A (Homo sapiens) [18]; in [19]) were 2.23 and -0.33, respectively. Also, the z-score was 0.193 in [7]; -1.2 (inactive) in assay [9]; -0.435 (inactive) in assay [11]; -0.202 (inactive) in [12]; 0.311 (inactive) in assay [13]; -0.0177 (inactive) in assay [14].
In the case of `CCOC(=O)C[C@H]1[C@H](OC(=O)c2cc3ccccc3oc2=O)[C@@H](NC(=O)Cc2ccc(OC)cc2)c2cc(OCCCO)ccc2N1C(=O)Cc1ccc(OC)cc1`, the composite z-score in assay [1] is -0.279; in assay [2], -0.624; in assay [3], 0.122; in [4] it was 1.03; in assay [5] it was 0.705; in [6], 0.453. For the same compound, the composite z-score is 0.983 in the assay on Lefty1; 0.348 in [8]; 0.0746 in [10]; 0.55 in [15]; -0.185 in [16]; 0.332 with Torsin-1A (Homo sapiens) [17]. Besides, the composite z-score stood at 0.839 with Torsin-1A (Homo sapiens) [18] and 1.27 in assay [19]. Moreover, the z-score was -0.202 in [7]; 0.827 (inactive) in assay [9]; -1.5 (inactive) in assay [11]; -0.783 (inactive) in assay [12]; -0.0558 (inactive) in assay [13]; -1.59 (inactive) in assay [14].
As to `C=C(CCCC)C(=O)CC[C@@H](OC(C)=O)c1ccc(OCCO)cc1`, the composite z-score in assay [1] is 1.51; in assay [2] it was -0.161; in assay [3], -0.162; in assay [4], -0.134; in assay [5], 1.46; in assay [6], 1.4. Besides, the composite z-score is 1.69 with Lefty1; -0.578 in [8]; 0.791 in assay [10]; -0.871 in assay [15]; 0.0154 in assay [16]; 1.34 in the assay with Torsin-1A (Homo sapiens) [17]. For the same compound, the composite z-score in the assay with Torsin-1A (Homo sapiens) [18] amounted to 0.084; in [19], 1.52. Further, the z-score in [7] was -0.275; in assay [9], -1.4 (inactive); in assay [11] it was -0.742 (inactive); in [12], -1.12 (inactive); in assay [13] it was 0.653 (inactive); in assay [14] it was -0.101 (inactive).
As to `C=CCNC(=O)[C@@H]1[C@H]2C(=O)O[C@H](c3ccccc3)[C@H](c3ccccc3)N2[C@H](c2ccc(OCCO)cc2)[C@@]12C(=O)N(C(=O)OCCOC)c1ccccc12`, the composite z-score amounted to 1.25 in assay [1]; 1.19 in assay [2]; 0.986 in assay [3]; 0.61 in assay [4]; 1.29 in [5]; 1.26 in assay [6]. Moreover, the composite z-score with Lefty1 was 0.581; in [8] it was 0.539; in [10], 0.538; in assay [15], -0.154; in [16], 0.138; with Torsin-1A (Homo sapiens) [17], 0.72. For the same compound, the composite z-score with Torsin-1A (Homo sapiens) [18] stood at 0.281; in assay [19], 0.957. Further, the z-score in assay [7] was 1.11; in assay [9], 0.36 (inactive); in [11], -1.32 (inactive); in assay [12], -0.328 (inactive); in [13], 0.712 (inactive); in assay [14] it was -0.477 (inactive).
In the case of `COCCOC(=O)N1C(=O)[C@@]2(c3ccccc31)[C@H](C(=O)Nc1nc3ccccc3s1)[C@H]1C(=O)O[C@H](c3ccccc3)[C@H](c3ccccc3)N1[C@@H]2c1ccccc1OCCO`, the composite z-score in assay [1] was 1.55; in assay [2], 1.19; in assay [3], -0.0016; in assay [4], 0.941; in assay [5], 1.17; in assay [6], 0.676. Also, the composite z-score was determined as 0.42 in the assay with Lefty1; 1.19 in [8]; 0.0847 in assay [10]; 1.39 in assay [15]; 0.379 in assay [16]; 0.282 with Torsin-1A (Homo sapiens) [17]. The composite z-score in the assay with Torsin-1A (Homo sapiens) [18] amounted to 0.781; in assay [19] it was 0.733. Besides, the z-score is -2.3 in [7]; -0.653 (inactive) in [9]; -3.65 (inactive) in assay [11]; -0.457 (inactive) in assay [12]; -0.207 (inactive) in assay [13]; -0.144 (inactive) in assay [14].
